Assay results taken from PubChem BioAssay AID1645858 (Buhrlage Lab, Dana-Farber Cancer Institute and Novartis …, 2021).
Among all 47,000 compounds or so, about 330 (0.7%) were called active. No stated cut-off is given here; in the data, active means inhibition above about 30%; inactive means the rest. What follows is part of a selection rich in actives, with near analogues and random picks from the rest.

The compounds below were run against OTU domain-containing protein 3 (Homo sapiens) (UniProt Q5T2D3) (assay: inhibitors of human OTUD3 deubiquitinase (AID 1645858)). Conditions: purified OTUD3, Ub-rhodamine fluorescence, 2 h; at 25 µM; hits give high values.
Sequence of OTU domain-containing protein 3 (Homo sapiens) (Q5T2D3 whole entry, looked up, the tested form may be a part): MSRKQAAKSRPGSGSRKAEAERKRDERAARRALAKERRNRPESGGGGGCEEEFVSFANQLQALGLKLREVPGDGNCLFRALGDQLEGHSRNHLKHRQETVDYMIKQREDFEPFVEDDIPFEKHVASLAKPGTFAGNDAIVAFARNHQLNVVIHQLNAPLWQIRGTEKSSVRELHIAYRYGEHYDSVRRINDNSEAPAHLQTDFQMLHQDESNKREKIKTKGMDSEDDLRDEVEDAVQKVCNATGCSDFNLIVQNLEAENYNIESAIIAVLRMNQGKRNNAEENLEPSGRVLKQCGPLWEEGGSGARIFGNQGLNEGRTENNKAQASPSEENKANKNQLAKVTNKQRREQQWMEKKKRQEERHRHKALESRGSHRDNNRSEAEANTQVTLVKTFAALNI

SMILES	inhibition
CC(C)NC(=O)c1cccc(-c2noc(-c3ccccc3Br)n2)c1	0.0532% (inactive)
CC(C)Nc1ncnc2c1c(C(=O)N1CCCC1)c1ccccn12	-56.8% (inactive)
CCOc1ccc(S(=O)(=O)N2CCCC2c2ccco2)cc1 (stereo unspecified)	-0.738% (inactive)
COC(=O)c1ccc(CN(C)C(=O)c2ccc(-c3nnc(-c4ccccc4)o3)cc2)cc1	-0.482% (inactive)
Cc1cccc(Nc2cccc(C3CCCN3C(=O)c3cccnc3)n2)n1 (stereo unspecified)	-0.95% (inactive)
Cc1ccc(S(=O)(=O)N2C[C@H]3NC(=O)c4ccccc4C(=O)[C@@]3(C)C2)cc1	-3.74% (inactive)
CCNC(=O)CCc1nc2c(C)nn(-c3ccccc3)c2n(CC)c1=O	9.41% (inactive)
COc1cccc(-n2c(=O)c(C(=O)NC(C)c3ccccc3)c(O)c3cccnc32)c1 (stereo unspecified)	1.53% (inactive)
Cc1cc(O)c(=O)cc2c1C[C@H]1CC(C)(C)/C=C/C[C@@]3(C)Oc4cc(=O)c(O)cc(C)c4C[C@@H]3C[C@H](O)[C@]1(C)O2	33.2% (active)
NS(=O)(=O)c1cccc(CNC(=O)C2(c3ccccc3)CCC2)c1	0.73% (inactive)
NC(=O)c1ccc(NC(=O)Cc2cc(-c3ccc(Cl)cc3)on2)cc1	-10.7% (inactive)
O=C(c1cc2ccc(F)cc2[nH]1)N1CCOCC(Cc2ccncn2)C1 (stereo unspecified)	-7.16% (inactive)
O=C(COC(=O)C1CCN(S(=O)(=O)c2c(Cl)cccc2Cl)CC1)Nc1ccc2c(c1)CCC2	0.0518% (inactive)
N#CCCN(C(=O)c1cc2c(s1)-c1ccc(Cl)cc1S(=O)(=O)C2)c1ccccc1	-4.41% (inactive)
Oc1ccc(O)c2c1C(O)CCC21Oc2cccc3cccc(c23)O1 (stereo unspecified)	-11.1% (inactive)
c1cc(CNCc2ccc3c(c2)OCO3)ccn1	0.0568% (inactive)
Cc1cc(N2C(=O)c3oc4ccccc4c(=O)c3C2c2ccc(F)cc2)no1 (stereo unspecified)	-4.24% (inactive)
N#Cc1cccc(CN2CC[C@@H]3[C@@H](CO[C@@H]3CNc3ncccn3)C2)c1	0.273% (inactive)
O=C(Nc1nnc(-c2cccc([N+](=O)[O-])c2)o1)C1CCN(S(=O)(=O)c2ccc3c(c2)CCC3)CC1	30.3% (active)
CC(=O)N1CCc2c([nH]c3ccccc23)C1	-0.00325% (inactive)
CCn1nccc1C1CCCN1C(=O)C12CC3CC(CC(C3)C1)C2 (stereo unspecified)	-2.13% (inactive)
COc1ccc(-c2ccc(CCC(=O)NCc3ccccc3)o2)cc1	0.714% (inactive)

SMILES	inhibition
CC(=O)N[C@@H]1C[C@H](c2cccc(F)c2)O[C@@H]2CCC[C@@H]12	-4.95% (inactive)
CC(NC(=O)c1ncoc1-c1ccc(F)cc1)c1ccccn1 (stereo unspecified)	3.88% (inactive)
COc1ccc(-c2cc(=O)oc3c(C)c(OCc4ccccc4F)ccc23)cc1	1.77% (inactive)
Cc1ccc(NC(=O)N2CCCC2c2cc(C)on2)c(Cl)c1 (stereo unspecified)	-2.99% (inactive)
O=C(Cc1c(Cl)cccc1Cl)NCc1cccc(C(F)(F)F)c1	4.26% (inactive)
c1ccc(-c2ccc(NCc3ccc4c(c3)OCO4)nn2)cc1	43.5% (active)
COc1cccc(NC(=O)C(Sc2cccc(NC(=O)c3ccccc3F)c2)c2ccccc2)c1 (stereo unspecified)	15.7% (inactive)
Cc1cccc(-c2c3c(=O)n(C)c(=O)n(C)c3cn2Cc2ccc(F)cc2)c1	-12.7% (inactive)
CC(C)=CCC/C(C)=C\Cc1c(O)cc(C)c(C=O)c1O	-3.19% (inactive)
Cc1ccc(NS(=O)(=O)c2ccc3c(c2)NC(=O)CC(=O)N3)cc1F	-1.08% (inactive)
CCN(CC)S(=O)(=O)c1ccc(C(=O)Nc2sc(C)c(C)c2C(N)=O)cc1	-4.61% (inactive)
Cc1c(Cl)ccc2sc(N(Cc3ccncc3)C(=O)c3ccco3)nc12	-4.28% (inactive)
COc1ccc(NC(=O)Cn2ncc3cccn3c2=O)cc1	-2.63% (inactive)
COc1ccccc1C(=O)Nc1ccc(N(c2ccccc2)C(C)C)cc1	2.72% (inactive)
COc1ccc(-c2ocnc2C(=O)NCc2ccc(OC)c(OC)c2)cc1	-9.98% (inactive)
O=C1CC(C(=O)N2CCC(c3ccc(Nc4ncccn4)cn3)CC2)c2ccccc2N1 (stereo unspecified)	-7.6% (inactive)
Cc1nn(-c2cccc(F)c2)c2c1c(C)c(CCC(=O)NCc1ccccn1)c(=O)n2C	8.09% (inactive)
O=C(Cc1cc(=O)oc2cc(O)ccc12)N1CC[C@@]2(O)CCCC[C@H]2C1	1.08% (inactive)
CC(C)c1ncc(CN2CCC3(CC2)CN(S(C)(=O)=O)Cc2ccccc2O3)cn1	-4.5% (inactive)
Cn1cc(C2CCCN2C(=O)c2ccc(-n3cccn3)nc2)cn1 (stereo unspecified)	-5.62% (inactive)
CC(C)N1C(=O)Cc2ccccc2C1C(=O)NCc1ccccc1F (stereo unspecified)	2.54% (inactive)
CCn1c(CNC(=O)c2ccco2)nnc1SCC(=O)Nc1ccc(C)cc1	0.297% (inactive)

SMILES	inhibition
O=C(COc1cccc2ccc(N3CCC(Cc4ccccc4)CC3)nc12)Nc1cccc(F)c1	21.8% (inactive)
Cc1ccc(NC(=O)C2CCN(S(=O)(=O)c3cnc[nH]3)CC2)cc1Cl	-2.32% (inactive)
Cc1nnc(OCC(=O)Nc2ccc(OC(F)(F)F)cc2)c2ccccc12	35.8% (active)
Cc1cc(CN2CC[C@H]3[C@H]2CCN3S(C)(=O)=O)oc1C	-12% (inactive)
CC(=O)N1Cc2ccccc2CC2(CCN(Cc3cccnc3)CC2)C1	4.03% (inactive)
CCC(=O)Nc1nc2cc(NC(=O)c3ccc(OC)cc3)ccc2s1	17.4% (inactive)
COc1ccccc1Cn1cnc2c([nH]c3cc(OC)c(OC)cc32)c1=O	0.0298% (inactive)
C[C@@H]1CC[C@H]2C(CN3CCN(C)CC3)C(=O)O[C@]23[C@H]1CC[C@@]1(C)O[C@@H]31 (stereo partly specified)	4.7% (inactive)
CCC(C)C1C(=O)/C(=C(\O)C2C3C(C)CC(C)CC3C=CC2C2(C)OC2C)C(=O)N1C (stereo unspecified)	18.9% (inactive)
CC(Oc1ccccc1)C(=O)Nc1ccc(-c2cn3cccnc3n2)cc1 (stereo unspecified)	4.02% (inactive)
O=C1C(O)=C(c2ccc(O)c(O)c2)C(=O)C(O)=C1c1ccccc1	73.3% (active)
CN(C(=O)COc1ccc(C(N)=O)cc1)C1CCCCC1	-6.97% (inactive)
CCN1C(=O)C[C@@H](C(=O)NCc2nc(C)no2)[C@@H]1c1ccccc1C	1.87% (inactive)
CC(C)(C)C(=O)c1cn(CC(=O)N2CCc3ccccc3C2)c2ccccc12	0.535% (inactive)
CCC(Oc1ccccc1)C(=O)NCc1ccc2c(c1)OCO2 (stereo unspecified)	9.11% (inactive)
Cn1cc(C(=O)N2CCCCC2c2nc(N)ncc2-c2ccccc2)ccc1=O (stereo unspecified)	-2.37% (inactive)
O=C1CCCN1Cc1ncn2c1CN(Cc1cccnc1)CCC2	-1.01% (inactive)
O=C(c1ccncc1)N1CC[C@@H]2CN(Cc3cccc(Cl)c3)S(=O)(=O)[C@@H]2CC1	2.12% (inactive)
Cc1ccc(S(=O)(=O)N2CCC3(CC2)OC(C(=O)NCC(C)C)Cn2ccnc23)cc1 (stereo unspecified)	-3.62% (inactive)
COc1ccc(Cl)cc1C(=O)NCC(c1ccsc1)N1CCOCC1 (stereo unspecified)	-5.99% (inactive)
CNc1nc(N2CCCCCC2)nc(-n2cnc(SC)n2)n1	-0.432% (inactive)
CCNC1CN(C(=O)Cn2nnc3ccccc32)C2(CCCCC2)C1 (stereo unspecified)	2.28% (inactive)

SMILES	inhibition
Nc1c(C(=O)CN2CCc3ccccc32)c(=O)[nH]c(=O)n1C1CC1	-63.2% (inactive)
COc1ccccc1N(CC(=O)N1c2ccccc2CC1C)S(=O)(=O)c1ccc(F)cc1 (stereo unspecified)	14% (inactive)
Cc1nn(CC(C)C)c(C)c1CC(=O)N1CCCC1c1cnn(C)c1 (stereo unspecified)	-0.626% (inactive)
COc1cccc(CN2C[C@@]34CN(C(=O)C5CCC5)C[C@@H](C[C@@H]3S2(=O)=O)O4)c1	9.25% (inactive)
Cc1cc(C(=O)N2CCCCC2c2[nH]ncc2C)c2c(C)noc2n1 (stereo unspecified)	11.6% (inactive)
COc1ccccc1N1CCN(C(=O)CSCc2ccccc2C)CC1	-10.5% (inactive)
C=C1CCC2[C@](C)(CCC[C@]2(C)C(=O)OC)[C@H]1CCc1ccoc1/C=C/C(=O)O (stereo partly specified)	57.1% (active)
O=C(Nc1ccccc1Cl)N1C[C@H]2C[C@H]3[C@](C1)(CN(Cc1cccnc1)S3(=O)=O)O2	2.31% (inactive)
CC1(c2ncc(Cc3cccc(F)c3)o2)CCCN(C(=O)CN2CCCC2)C1 (stereo unspecified)	-4.47% (inactive)
CN1CCN(c2nc3c(s2)CN(C(=O)c2ccnn2C)CC3)CC1	-25.7% (inactive)
CCN(C(=O)c1cncc(Br)c1)c1nc2ccccc2s1	-0.0268% (inactive)
COc1cc(C2c3[nH]c4ccccc4c3C[C@@H]3C(=O)N(CCC4=CCCCC4)CC(=O)N23)cc(OC)c1OC (stereo partly specified)	-46.8% (inactive)
O=C(O)CC1(CC(=O)Nc2ccc(Oc3ccccc3)cc2)CCCC1	15.9% (inactive)
N[C@@H]1C[C@@H](Oc2cccnc2)[C@H](O)[C@H]1N1CCN(c2ccccc2)CC1	-8.12% (inactive)
CC(C)c1cc(C2CCCN2C(=O)Cc2ccc(F)cc2)no1 (stereo unspecified)	2.85% (inactive)
CSc1ncnc2c1sc1nc(-c3ccccc3)c3c(c12)CC(C)(C)OC3	7.31% (inactive)
Clc1ccccc1-c1nc2nc3ccccc3nc2n1CC1CCCO1 (stereo unspecified)	-16% (inactive)
Oc1cccc2nc3c(O)cccc3nc12	60.7% (active)
Cc1noc(C)c1C1CCCN1S(=O)(=O)c1cccc(Cl)c1 (stereo unspecified)	0.263% (inactive)
C#CCOc1ccc2ccccc2c1CN1CCc2ccccc2C1	14.8% (inactive)
